Values joined by “and” are separate entries in the source; they are usually repeats but may differ in a detail not shown here. Identical values can stand only once. Records with an inconclusive call do not appear. Active and inactive are the calls of the source. Calls come from the whole dose curve; as a rule, active = well fitted curve in the direction sought with a large enough effect; inconclusive = small, poorly fitted or top-dose-only effect, or another doubt; inactive = no such curve, though single readings can be large; an effect the other way counts as inactive or inconclusive.
% is set by controls: 0 for no effect and ±100 for the full control effect; potency is the fitted concentration of half-maximal effect.

One experiment in a line: qHTS Assay for Identifying Gametocytocidal Compounds (AID 743244).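 For max response: actives lower the fluorescent signal which means gametocytes are killed.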 Conditions: P. falciparum 3D7 stage III-V gametocytes, alamarBlue, 72 h; max response: active compounds read low. An outline of the steps:
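Late gametocytes (III–V), P. falciparum 3D7; 72 h drug, then 24 h alamarBlue; resazurin reduction read by fluorescence.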
Background: In qHTS, concentration-response curves come from the screen itself.
`COc1ccc(OC)c([C@@H](O)[C@H](C)N)c1`: the max response is 0.514% (inactive).

`NCC[C@H](O)C(=O)N[C@@H]1C[C@H](N)[C@@H](O[C@H]2O[C@H](CN)[C@@H](O)[C@H](O)[C@H]2N)[C@H](O[C@@H]2O[C@H](CO)[C@@H](O)[C@H]2O)[C@H]1O`: the max response was 16.1% (inactive). For the compound `CC(C)Nc1ccc(Nc2ccccc2)cc1`, the Potency was 10 µM (active). For `CC(=O)O[C@H]1C[C@H](O[C@H]2[C@@H](O)C[C@H](O[C@H]3[C@@H](O)C[C@H](O[C@H]4CC[C@@]5(C)[C@H](CC[C@@H]6[C@@H]5C[C@@H](O)[C@]5(C)[C@@H](C7=CC(=O)OC7)CC[C@]65O)C4)O[C@@H]3C)O[C@@H]2C)O[C@H](C)[C@H]1O[C@@H]1O[C@H](CO)[C@@H](O)[C@H](O)[C@H]1O`, the max response is -19.5% (inactive). In the case of `C[N+]1(C)[C@@H]2CC[C@H]1CC(OC(=O)c1c[nH]c3ccccc13)C2` (stereo not given in full), the max response was 8.77% (inactive). `CCN(CC)C(=O)/C(Cl)=C(\C)OP(=O)(OC)OC`: the max response is -6.42% (inactive). For the compound `CC(=O)O[C@H]1CC[C@@]2(C)C(=CC[C@@H]3[C@@H]2CC[C@]2(C)C(=O)CC[C@@H]32)C1`, the max response was 5.11% (inactive). The same measure, in the same setting: to `O=c1[nH]cc(N(CCCl)CCCl)c(=O)[nH]1` belongs -3.92% (inactive). Still for that read-out and setting: the same measure for `CCCC(C)(COC(N)=O)COC(=O)NC1CC1` (stereo not given): 6.87% (inactive); for `CCC1(c2ccccc2)C(=O)NC(=O)N(C)C1=O` (stereo not given): -0.22% (inactive). On to `[H+].[H+].[Hg+2].[O-]B([O-])[O-].[c-]1ccccc1`, for which the Potency is 3.55 µM (active). Consider `FC(F)OC(F)(F)C(F)Cl` (stereo not given), for which the max response is -4.54% (inactive).

On to `C[C@]12C=CC(=O)C=C1CC[C@@H]1[C@@H]2CC[C@]2(C)OC(=O)CC[C@@H]12`, for which the max response is -1.22% (inactive). The same measure, in the same setting: the same measure for `CC(N)Cc1ccc(O)cc1` (stereo not given): 1.03% (inactive). Still for that read-out and setting: to `C[C@H]1CC[C@]2(NC1)O[C@H]1C[C@H]3[C@@H]4CC[C@H]5C[C@@H](O[C@@H]6O[C@H](CO)[C@H](O[C@@H]7O[C@H](CO)[C@@H](O)[C@H](O[C@@H]8OC[C@@H](O)[C@H](O)[C@H]8O)[C@H]7O[C@@H]7O[C@H](CO)[C@@H](O)[C@H](O)[C@H]7O)[C@H](O)[C@H]6O)CC[C@]5(C)[C@H]4CC[C@]3(C)[C@H]1[C@@H]2C` belongs 6.32% (inactive). Same read-out and setting: to `C[N+]1([O-])[C@@H]2CC[C@H]1CC(OC(=O)C(CO)c1ccccc1)C2` (stereo not given in full) belongs 6.16% (inactive) and -9.54% (inactive). Regarding `CN(C)CCCCCCN(C)C` (tested in a mixture with another compound), the max response was 14.8% (inactive). Still for that read-out and setting: to `CCNCC(O)c1cccc(O)c1` (stereo not given) belongs -3.84% (inactive); to `C[C@]12CC[C@H]3[C@@H](CC[C@@]45O[C@@H]4C(O)=C(C#N)C[C@]35C)[C@@H]1CC[C@@H]2O`, -8.72% (inactive).

On to `CCC1(C)CC(=O)NC(=O)C1`, for which the max response was 2.58% (inactive). Turning to `CN1[C@H]2CC[C@@H]1[C@@H](C(=O)O)[C@@H](OC(=O)c1ccccc1)C2`, the max response is 17.6% (inactive) and -3.85% (inactive). With `C[CH2][Hg][S]c1ccccc1C(=O)O`, the Potency was 1.41 µM (active). Turning to `COCC(C)N(C(=O)CCl)c1c(C)csc1C` (stereo not given), the max response is -1.03% (inactive). As to `CC[C@H]1[C@@H]2C[C@H]3[C@@H]4N(C)c5ccccc5[C@]45C[C@@H](C2[C@H]5O)N3[C@@H]1O` (stereo not given in full), the max response was 7.56% (inactive). Turning to `CCNC1(c2cccs2)CCCCC1=O` (stereo not given), the max response is -0.213% (inactive). Regarding `S=C(S)N1CCNCC1`, the max response was -5.89% (inactive).

A short description of the next experiment: qHTS assay for cell viability of HEK293 cells (AID 743288). Note: nearly all actives have a fitted effect of over 50% in size. Particulars: ATP luminescence (CellTiter-Glo), 18 h; max response: active compounds read low. Put shortly:
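ATP luminescence (CellTiter-Glo) reports metabolically competent cell number after parental HEK293 cells, 2,000/well, were treated with DMSO-dissolved compounds for 18 h at 37 C; reagent incubation 30 min, room temperature.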
As for `O=[N+]([O-])C(Br)(CO)CO`, the Potency is 50.1 µM (active).

As to `C#CCN1CC(=O)N(COC(=O)C2C(C=C(C)C)C2(C)C)C1=O` (stereo not given), the max response was -15.4% (inactive).

In the case of `C[CH2][Hg][S]c1ccccc1C(=O)O`, the Potency is 50.1 µM (active). Regarding `COCC(C)N(C(=O)CCl)c1c(C)csc1C` (stereo not given), the max response is -15.8% (inactive).

A short description of a further experiment: qHTS assay for cell viability of the p53RE-bla HCT-116 cell line (AID 743292). Note: nearly all actives have a fitted effect of over 55% in size. Particulars: p53RE-bla HCT-116 viability, ATP luminescence, 16 h; series mostly up to 95 µM; activity change, negative = cytotoxicity: at the top concentration. An outline of the steps:
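After plating at 4,000 cells per well and a 5 h rest at 37 C, HCT-116 cells carrying p53RE-bla received test chemicals in DMSO. Sixteen hours later at 37 C, CellTiter-Glo was added and luminescence recorded following 30 min at room temperature.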
For the compound `O=[N+]([O-])C(Br)(CO)CO`, the “activity change, negative = cytotoxicity” value is 6.54% (inactive). Still for that read-out and setting: the same measure for `CC(C)Nc1ccc(Nc2ccccc2)cc1`: -12.5% (inactive). Same read-out and setting: to `C#CCN1CC(=O)N(COC(=O)C2C(C=C(C)C)C2(C)C)C1=O` (stereo not given) belongs 3.51% (inactive). Take `C[CH2][Hg][S]c1ccccc1C(=O)O`: the Potency was 15.8 µM (active). As for `COCC(C)N(C(=O)CCl)c1c(C)csc1C` (stereo not given), the “activity change, negative = cytotoxicity” value is -14.2% (inactive).

The record behind these values is PubChem BioAssay (NCATS).
